# Inconclusive results are not listed. Activity calls are given as the source filed them. Calls come from the whole dose curve; as a rule, active = well fitted inhibition curve with a large enough effect; inconclusive = small, poorly fitted or top-dose-only effect; inactive = no such curve, though single readings can be large or run the other way.
# Assay: InCell qHTS Assay for Inhibitors of the mTORC1 Signaling Pathway in MEF (Tsc2-/-, p53-/-) Cells: Hit Validation;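 note: phospho-S6 Ser235/236 signal normalized to propidium iodide cell count per well; nearly all actives have a fitted effect of over 75% in size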
# Conditions: phospho-rpS6 immunofluorescence, 24 h; activity change, negative = inhibition: at 38.3 µM (top of the series)
# Potency is the fitted concentration of half-maximal effect.
Compound,"activity change, negative = inhibition [%]",Potency
CCOC(=O)c1cnc2ccc(OCC)cc2c1NCCc1ccc(OC)c(OC)c1,-100,
Cc1ccccc1CS(=O)(=O)c1ncc(Cl)c(C(=O)Nc2nnc(C(C)C)s2)n1,,18.5 µM (active)
CCOC(=O)C(Cc1c[nH]c2ccccc12)NC(=O)COc1ccc(Cl)cc1 (configuration not stated),-100,
Cc1cccc(NC(c2cccc(Cl)c2)c2ccc3cccnc3c2O)n1 (configuration not stated),-100,
Cc1nn(C(C)C(=O)NC2CCCCC2)c(=O)c2c1sc1ccccc12 (configuration not stated),-100,
O=C(Nc1ccc(F)c(F)c1)c1ccc(F)c(S(=O)(=O)N2CCC3(CC2)OCCO3)c1,-100,
CCOc1ccc(S(=O)(=O)Nc2ccc(OC)c(Cl)c2)c2cccnc12,-100,
CC(C)CCNC(=O)C(=O)Nc1c2c(nn1-c1ccc(Cl)cc1)CSC2,,18.5 µM (active)
CCN(CC)Cc1c(NC(=O)c2ccc(OC)cc2)sc2c1CCCC2,1.72,
COc1ccc(OCC(O)Cn2c(=N)n(CCN3CCCCC3)c3ccccc32)cc1 (configuration not stated),-100,
CCC1=Nc2cc(C(=O)NC3CCCC3)ccc2Sc2ccc(Cl)cc21,-100,
COc1ccccc1NC(=O)C1=C(C)Nc2nc(SCc3ccccc3)nn2C1c1cccs1 (configuration not stated),-100,
Cc1c(C(=O)OC2CCC(C)CC2)[nH]c2c1C(=O)CC(c1ccccc1Cl)C2 (configuration not stated),-100,
CCCOc1cccc(C2c3c(-c4ccccc4O)n[nH]c3C(=O)N2Cc2ccco2)c1 (configuration not stated),-100,
CC(C)CCNC(=O)Nc1ccc2c(c1)N(C)C(=O)c1ccccc1S2,-100,
CC1=C(C(=O)Nc2ccc(C)cc2C)C(c2cc(Br)ccc2F)n2ncc(C(=O)Nc3ccc(C)cc3)c2N1 (configuration not stated),,14.7 µM (active)
Cc1c(C(=O)OC2CCCCC2)[nH]c2c1C(=O)CC(c1ccccc1Cl)C2 (configuration not stated),-100,
O=c1oc2ccccc2cc1-c1cn2cc(Cc3ccccc3F)sc2n1,-100,
Cc1ccc(-c2nnn(CC(=O)N(CC(=O)NCCC(C)C)c3ccc(F)cc3)n2)cc1,-100,

Compound,"activity change, negative = inhibition [%]",Potency
Cc1cccc(NC(=O)c2c(N)sc3c2CCC(C)C3)c1 (configuration not stated),-100,
COc1ccc(OC)c(NC2=C(c3ccccc3)C(=O)c3ccccc32)c1,-9.58,
CCOc1ccc(-n2c(C)nc3c(cnn3-c3ccc(C)cc3)c2=O)cc1,-100,
Cc1ccccc1NC(=O)c1c(NC(=O)C(F)(F)F)sc2c1CCCCC2,-100,
Cc1ccc(-c2nnc(Nc3cccc(Cl)c3)c3ccccc23)cc1S(=O)(=O)N1CCN(C)CC1,-100,
CCn1c(=O)sc2cc(NS(=O)(=O)c3ccc(F)c(C)c3)ccc21,-100,
CCNS(=O)(=O)c1cc(-c2nnc(Nc3cccc(C(F)(F)F)c3)c3ccccc23)ccc1C,-100,
COc1ccc(C(=O)Nc2ccc3c(c2)N(C)C(=O)c2ccccc2S3)cc1OC,-100,
Cc1ccc2c(c1)cc(C(=O)Nc1ccccc1C)n2C,-18.6,
CCS(=O)(=O)c1ccccc1C(=O)N(Cc1cccnc1)c1nc2cc(C)c(C)cc2s1,-100,
COc1ccc(OCC(=O)NCc2ccc3c(c2)CCN3C(=O)c2ccccc2)cc1,-100,
COc1ccc(C2=NS(=O)(=O)N(C)C(C(=O)Nc3ccc(OC(F)(F)F)cc3)=C2)cc1,-100,
CCNS(=O)(=O)c1ccc(NC(=O)CSc2nc(-c3ccco3)cc(C(F)(F)F)n2)cc1,-13.9,
CCCCOC(=O)c1ccc(NC(=O)c2ccc3c(c2)CCN3S(=O)(=O)c2ccccc2)cc1,-100,
Cc1ccc(-c2csc(-c3cc4c([nH]c3=O)CC(c3ccccc3)CC4=O)n2)cc1 (configuration not stated),-100,
Cc1cccc(NC(=O)c2sc3nc4c(cc3c2N)CCCCCC4)c1C,-11,
FC(F)(F)c1cccc(Nc2c3c(nc4ccc(Cl)cc24)CCC3)c1,-100,
O=C(C1CCN(c2nc3ccccc3[nH]2)CC1)N1CCN(c2cccc(Cl)c2)CC1,-100,
